Holding throughout (test): NCI-60 one-dose screen, 48 h (100 = growth as untreated, 0 = no growth, -100 = all killed)
For assay [1], the system named is SK-MEL-2 melanoma. The note with it: 10 µM unless noted.
Assay [2] deals with EKVX NSCLC. The note with it: 10 µM unless noted.
The test system of assay [3] is SN12C renal. The note with it: 10 µM unless noted.
Assay [4] has as its system UO-31 renal. The note with it: 10 µM unless noted.
The test system of assay [5] is TK-10 renal. The note with it: 10 µM unless noted.
Assay [6] has as its system ACHN renal. The conditions noted are these: 10 µM unless noted.
Assay [7] relates to CAKI-1 renal. The conditions noted are these: 10 µM unless noted.
Assay [8] relates to A498 renal. The note with it: 10 µM unless noted.
Assay [9] relates to CCRF-CEM leukemia. The note with it: 10 µM unless noted.
Assay [10] deals with MOLT-4 leukemia. The note with it: 10 µM unless noted.
Assay [11] relates to SR leukemia. The conditions noted are these: 10 µM unless noted.
The test system of assay [12] is RPMI-8226 leukemia. The conditions noted are these: 10 µM unless noted.
For assay [13], the system named is OVCAR-8 ovarian. The conditions noted are these: 10 µM unless noted.
In assay [14] the test system is OVCAR-5 ovarian. The note with it: 10 µM unless noted.
Assay [15] has as its system OVCAR-4 ovarian. The note with it: 10 µM.
In assay [16] the test system is SK-OV-3 ovarian. The note with it: 10 µM unless noted.
Assay [17] deals with OVCAR-3 ovarian. The note with it: 10 µM unless noted.
In assay [18] the test system is HS 578T breast. The note with it: 10 µM unless noted.
In assay [19] the test system is NCI/ADR-RES ovarian. The conditions noted are these: 10 µM unless noted.
Assay [20] has as its system IGROV1 ovarian. The note with it: 10 µM unless noted.

Growth data for eight compounds are collected here from PubChem BioAssay (NCI).

This is part of a sample that, as a whole, favours compounds with a hit. Of some 83,000 tested, about 20% had one in any assay.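 How to read the values: 0–100, growth inhibition (40 = 60% inhibited); 0, no net growth; -100 to 0, cell death (-40 = 40% of starting cells died; -100 = all dead).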 Unmarked numbers belong to inactive results. Calls of active or inactive are those of the source. Rule for the calls: active = growth percent below 10; inactive = the rest.

With `CCOC(=O)C(C(C)=O)c1nc2sc3cc(Cl)c(Cl)cc3n2c(=O)c1C#N` (centres undefined), the growth in [1] was 108%; in assay [2], 86%; in [3] it was 98.8%; in [4], 58.4%; in assay [5] it was 145%; in [6], 101%. Besides, the growth in assay [7] is 96.2%; in [8] it was 142%; in assay [9], 96.7%; in assay [10], 89.6%; in assay [11], 105%; in [12] it was 98.6%. The growth was 92.8% in assay [13]; 122% in [14]; 94.5% in [15]; 83.2% in [16]; 112% in assay [17]; 114% in [18]. Moreover, the growth in assay [19] is 106%.

With `Cn1cc(-c2nnc(-c3cn(C)c4ncc(Br)cc34)o2)c2ccccc21`, the growth was 99.1% in assay [1]; 74.1% in assay [2]; 88.2% in assay [3]; 61.4% in assay [4]; 114% in assay [5]; 81.4% in [6]. The growth in assay [7] is 45%; in assay [8], 86.4%; in assay [9], 102%; in assay [10], 93.6%; in assay [11], 52.7%; in assay [12], 88.5%. The growth in assay [13] is 93.4%; in assay [14], 93.4%; in assay [15] it was 90.3%; in assay [20], 65.8%; in [17], 88.2%; in assay [18], 89.6%.

For the compound `C#C[C@]1(O)CC[C@H]2[C@@H]3CC=C4c5nc(Nc6ccccc6[N+](=O)[O-])sc5CC[C@]4(C)[C@H]3CC[C@@]21C`, the growth is 56.7% in assay [1]; 67.4% in assay [2]; 79.5% in [3]; 63.1% in [4]; 72.4% in assay [5]; 70.7% in assay [6]. Also, the growth in [7] is 38.9%; in [8], 11.7%; in [9], 61.9%; in assay [10] it was 43.7%; in assay [11] it was 30.2%; in assay [12], 1.11% (active). The growth is 85.7% in assay [13]; 70.4% in assay [14]; 84.9% in assay [15]; 67.2% in [20]; 65.8% in [17]; 21.4% in [18].

On to `Cc1cc(SC#N)ncn1`, for which the growth in assay [1] was 66.9%; in assay [2], 101%; in assay [3], 94.9%; in assay [4], 96.2%; in assay [5] it was 101%; in assay [6], 98.4%. The growth was 98.9% in assay [7]; 102% in assay [8]; 88% in [9]; 109% in assay [10]; 109% in assay [11]; 101% in assay [12]. Also, the growth in assay [13] is 96.2%; in assay [14], 115%; in [15], 103%; in assay [16], 105%; in assay [17], 100%; in assay [18], 105%. The growth in assay [19] is 103%.

With `O=C(O)CSCc1nnc2n(Cc3ccccc3)c(=O)c3c4c(sc3n12)CCCC4`, the growth in assay [1] is 79.3%; in [2] it was 93.2%; in [3], 96%; in assay [4], 90.2%; in assay [5], 127%; in assay [6], 89.3%. Also, the growth in assay [7] was 99.2%; in assay [8] it was 112%; in [9], 81%; in assay [10], 71.8%; in assay [11], 75.6%; in assay [12], 76.9%. Besides, the growth in [13] is 92.6%; in assay [14], 94.1%; in assay [15], 95.6%; in [16], 106%; in assay [17], 107%; in assay [18] it was 99.1%. For the same compound, in [19], the growth is 96.6%.

Turning to `CCN(CC)CC(C)Nc1ccc(C)c2sc3ccccc3c(=O)c12` (centres undefined), the growth is 116% in assay [1]; 81.8% in assay [2]; 49.6% in assay [3]; 19.5% in assay [4]; 68.1% in [5]; 37.8% in assay [6]. The growth is 39.3% in assay [7]; 60.1% in [8]; 34.4% in assay [9]; 24.6% in assay [10]; 33.4% in assay [11]; 11% in assay [12]. Moreover, the growth in [13] is 64.2%; in [14], 68.9%; in [15] it was 75.9%; in assay [20] it was 19.1%; in assay [17] it was 77.5%; in [18], 73.8%.

Turning to `CC(C)(C)c1cc(C(=O)N2CCC(C(=O)NCCN)CC2)cc(C(C)(C)C)c1`, the growth was 97.4% in [1]; 84.7% in assay [2]; 89.5% in assay [3]; 93.3% in [4]; 98.4% in assay [5]; 108% in assay [6]. Besides, the growth in [7] was 80.7%; in assay [8], 56.6%; in assay [9], 94.8%; in assay [10], 98.5%; in [11] it was 98.4%; in assay [12], 94.4%. Also, the growth was 99% in assay [13]; 98.9% in assay [14]; 105% in assay [15]; 95.6% in [20]; 104% in assay [17]; 92% in [18]. Moreover, in [19], the growth was 104%.

In the case of `C1=C[C@H]2O[C@@H]1c1ccc3[nH]ccc3c12`, the growth is 95.7% in assay [1]; 105% in assay [2]; 102% in [3]; 98.3% in [4]; 105% in assay [5]; 107% in assay [6]. Moreover, the growth in [7] was 89.6%; in [8], 98.6%; in [9], 90.7%; in assay [10], 56%; in assay [11], 84.6%; in assay [12], 93.8%. The growth in assay [13] is 104%; in [14], 105%; in assay [15], 115%; in [16] it was 98.7%; in assay [17], 110%; in [18], 119%. Further, in assay [19], the growth was 63.7%.
